This is an account of results in the supplement of paper PMC4466140.

Some results are limits rather than exact numbers.

In the first assay the target is SpBzz1-D2. Description: SPOT peptide array binding signal intensity (averaged, normalized) (arbitrary units (background-subtracted, floor 0; scale differs between SH3 domains)); higher = stronger binding of the SH3 domain to the peptide. Summed up:
(§1)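 GST-fused SH3 domains, from four yeast species, were produced in E. coli BL21(DE3) and captured on glutathione Sepharose. Membranes of cellulose carrying synthetic 15-mer peptides, in which cysteines had been replaced by serines, were exposed to each domain at 10 μg/ml overnight at 4°C in TBS-based blocking buffer. After anti-GST antibody, an HRP anti-mouse secondary and luminol, spots were imaged and quantified using Genespotter. Binding signal is normalized and background-subtracted spot intensity, averaged over replicates, in arbitrary units that differ between domains.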
In the case of NFFRKKLGIPRKLKR, the “SPOT peptide array binding signal intensity” value was not above 0.

For another assay, the target named is SpCyk3. Described as above. Summed up: as §1
As for NFFRKKLGIPRKLKR, the “SPOT peptide array binding signal intensity” value is not above 0.

In another assay the target is SpHof1. The assay is described as above. Summed up: as §1
Regarding NFFRKKLGIPRKLKR, the “SPOT peptide array binding signal intensity” value stood at 87.

The next assay concerns the target SpHof1-2. The assay is described as above. Summed up: as §1
For NFFRKKLGIPRKLKR, the “SPOT peptide array binding signal intensity” value worked out at 1.25.

The next assay addresses SpHof1-3. The description is as above. Summed up: as §1
As to NFFRKKLGIPRKLKR, the “SPOT peptide array binding signal intensity” value was found to be 998.

The next assay addresses SpHse1. The description is as above. Summed up:
as §1
On to NFFRKKLGIPRKLKR, for which the “SPOT peptide array binding signal intensity” value stood at 1560.

A further assay deals with SpLsb1. The description is as above. Summed up: as §1
As for NFFRKKLGIPRKLKR, the “SPOT peptide array binding signal intensity” value is 25.5.

The next assay deals with SpLsb4. The description is as above. Summed up: as §1
As for NFFRKKLGIPRKLKR, the “SPOT peptide array binding signal intensity” value stood at 19.

The target in a further assay is SpMyo1. Described as above. Summed up: as §1
For the molecule NFFRKKLGIPRKLKR, the “SPOT peptide array binding signal intensity” value was found to be 0.5.

A further assay has as its target SpNbp2. The assay is described as above. Summed up:
as §1
NFFRKKLGIPRKLKR: the “SPOT peptide array binding signal intensity” value stood at 63.5.

In the next assay the target is SpPex13. Described as above. Summed up:
as §1
With NFFRKKLGIPRKLKR, the “SPOT peptide array binding signal intensity” value is 5.

The target in another assay is SpRvs167. Described as above. Summed up:
as §1
As to NFFRKKLGIPRKLKR, the “SPOT peptide array binding signal intensity” value stood at 3.67.

The target in another assay is SpSla1-D1-D2. The assay is described as above. Summed up:
as §1
As to NFFRKKLGIPRKLKR, the “SPOT peptide array binding signal intensity” value is not above 0.

For the next assay, the target named is SpSla1-D3. The description is as above. Summed up: as §1
Turning to NFFRKKLGIPRKLKR, the “SPOT peptide array binding signal intensity” value was determined as 17.5.

The target in the next assay is AgAbp1. Described as above. Summed up: as §1
Take KWVRRPKLMTPLTFS: the “SPOT peptide array binding signal intensity” value stood at 205.

The next assay has as its target AgBbc1. The description is as above. Summed up:
as §1
As for KWVRRPKLMTPLTFS, the “SPOT peptide array binding signal intensity” value was 73.5.

Another assay concerns the target AgBem1-D1. Described as above. Summed up: as §1
Turning to KWVRRPKLMTPLTFS, the “SPOT peptide array binding signal intensity” value worked out at 169.

A further assay deals with AgBzz1-D1. The description is as above. Summed up:
as §1
Take KWVRRPKLMTPLTFS: the “SPOT peptide array binding signal intensity” value was determined as 25.

Another assay concerns the target AgBzz1-D2. The assay is described as above. Summed up: as §1
Take KWVRRPKLMTPLTFS: the “SPOT peptide array binding signal intensity” value is 8.

A further assay concerns the target AgCyk3. Described as above. Summed up:
as §1
Take KWVRRPKLMTPLTFS: the “SPOT peptide array binding signal intensity” value was found to be 3.

The next assay concerns the target AgFus1. The description is as above. Summed up: as §1
Consider KWVRRPKLMTPLTFS, for which the “SPOT peptide array binding signal intensity” value came out at 754.

A further assay concerns the target AgHof1. The assay is described as above. Summed up: as §1
With KWVRRPKLMTPLTFS, the “SPOT peptide array binding signal intensity” value amounted to 110.

The next assay addresses AgHse1. The description is as above. Summed up:
as §1
For the molecule KWVRRPKLMTPLTFS, the “SPOT peptide array binding signal intensity” value worked out at 818.

Another assay deals with AgLsb1. Described as above. Summed up:
as §1
For the molecule KWVRRPKLMTPLTFS, the “SPOT peptide array binding signal intensity” value turned out to be 495.

Another assay concerns the target AgLsb4. Described as above. Summed up:
as §1
As to KWVRRPKLMTPLTFS, the “SPOT peptide array binding signal intensity” value is 71.

The target in another assay is AgMyo5. The assay is described as above. Summed up: as §1
On to KWVRRPKLMTPLTFS, for which the “SPOT peptide array binding signal intensity” value was not above 0.

Another assay has as its target AgNbp2. The assay is described as above. Summed up:
as §1
Turning to KWVRRPKLMTPLTFS, the “SPOT peptide array binding signal intensity” value was 371.

The next assay addresses AgRvs167. Described as above. Summed up:
as §1
For the molecule KWVRRPKLMTPLTFS, the “SPOT peptide array binding signal intensity” value came to 8.

A further assay deals with AgSho1. Described as above. Summed up:
as §1
On to KWVRRPKLMTPLTFS, for which the “SPOT peptide array binding signal intensity” value amounted to 185.

The next assay has as its target AgSla1-D1-D2. The description is as above. Summed up:
as §1
As to KWVRRPKLMTPLTFS, the “SPOT peptide array binding signal intensity” value worked out at 275.

The target of a further assay is AgSla1-D3. Described as above. Summed up: as §1
On to KWVRRPKLMTPLTFS, for which the “SPOT peptide array binding signal intensity” value worked out at 11.2.

The next assay deals with CaAbp1-D1. The assay is described as above. Summed up:
as §1
With KWVRRPKLMTPLTFS, the “SPOT peptide array binding signal intensity” value is 498.

The target in a further assay is CaAbp1-D2. The description is as above. Summed up:
as §1
KWVRRPKLMTPLTFS: the “SPOT peptide array binding signal intensity” value came out at 297.

A further assay deals with CaBbc1. The description is as above. Summed up:
as §1
Turning to KWVRRPKLMTPLTFS, the “SPOT peptide array binding signal intensity” value came to 192.

A further assay deals with CaBem1-D1. The description is as above. Summed up:
as §1
KWVRRPKLMTPLTFS: the “SPOT peptide array binding signal intensity” value was 329.

The target of another assay is CaBzz1-D1. Described as above. Summed up: as §1
In the case of KWVRRPKLMTPLTFS, the “SPOT peptide array binding signal intensity” value was determined as 164.

The next assay addresses CaBzz1-D2. The description is as above. Summed up: as §1
In the case of KWVRRPKLMTPLTFS, the “SPOT peptide array binding signal intensity” value worked out at 121.

The next assay has as its target CaCyk3. The description is as above. Summed up:
as §1
KWVRRPKLMTPLTFS: the “SPOT peptide array binding signal intensity” value is 45.

The next assay concerns the target CaFus1. The assay is described as above. Summed up:
as §1
Take KWVRRPKLMTPLTFS: the “SPOT peptide array binding signal intensity” value amounted to 1360.

In a further assay the target is CaHof1. The description is as above. Summed up:
as §1
With KWVRRPKLMTPLTFS, the “SPOT peptide array binding signal intensity” value amounted to 1.5.

The target of the next assay is CaHse1. Described as above. Summed up: as §1
For KWVRRPKLMTPLTFS, the “SPOT peptide array binding signal intensity” value worked out at 180.

The next assay has as its target CaLsb1. The assay is described as above. Summed up: as §1
Turning to KWVRRPKLMTPLTFS, the “SPOT peptide array binding signal intensity” value turned out to be 7.

Another assay has as its target CaLsb4. Described as above. Summed up: as §1
KWVRRPKLMTPLTFS: the “SPOT peptide array binding signal intensity” value was determined as 346.

The next assay addresses CaMyo5. Described as above. Summed up:
as §1
Take KWVRRPKLMTPLTFS: the “SPOT peptide array binding signal intensity” value was 11.5.
